Source: PubChem (several laboratories)
RmlC RmlD mix: RmlC and RmlD coupled enzyme inhibitors, primary screen, biochemical, 384-well, compound mixtures, retest. hit rate 0.39% among 110,000. RmlC/RmlD coupled enzyme inhibition, 384-well mixture HTS. AID 1532, 2009. inhibition, % at 5.5 µM; in the data active = inhibition above about 30%, passing the limit was not always enough; inconclusive = no clear call, values can overlap the other calls
YopH inh: YopH tyrosine phosphatase inhibitors, primary screen, biochemical, fluorescence Ex485/Em525; YopH tyrosine phosphatase [Yersinia enterocolitica]; inhibition, % (test concentration not listed); hit rate 0.16% among 140,000; AID 898, 2007; in the data active = inhibition above about 50%
* hit, by the source's call; ? = inconclusive; . = no result shown; + = active, no number. Only some compounds are listed: those with a hit (about 0.44% of all), similar ones and a draw of the others.

SMILES | RmlC RmlD mix | YopH inh
CSCC[C@H](NC(=O)COc1ccc(Cl)cc1)c1nc2ccccc2[nH]1 | . | -37
CC(C)(C(=O)c1ccccc1)/[N+]([O-])=C/c1ccc(F)cc1 | -18 | -27
CC(C)C[C@H](NC(=O)c1nc[nH]c1C(=O)N(C)Cc1ccccc1)C(=O)OC(C)(C)C | 9 | .
N#Cc1cc2c(=O)n3ccccc3nc2n(CCCN2CCOCC2)c1=O | 79* | -46
COC(=O)c1sc2nc(N)c(C#N)cc2c1N | . | -24
COc1ccc(CCN2C(=O)c3ccncc3C2=O)cc1OC | -35 | 51*
O=C1Cc2ccccc2C(=O)N1CCc1ccccc1 | -8 | 100*
CCC(=O)Nc1nonc1-c1nc2ccccc2n1CCC(C)C | 3 | 57*
CCOc1ccc(NC(=S)Nc2ccc3nsnc3c2)cc1 | . | 84*
Cc1c(C)c2cc(Cl)c(O)c(CN3CCN(C)CC3)c2oc1=O | 97* | -21
COC(=O)c1sc2nc(N3CCCCC3)c3c(c2c1N)CC(C)(C)N(C)C3 | 37* | -7
COC(=O)C1=CN(CC2CCCO2)C=C(C(=O)OC)C1c1ccsc1 (centres undefined) | 58* | -22
O=c1oc2c(CN3CCOCC3)c(O)c(Cl)cc2c2c1CCCC2 | 29 | 1
CCc1cc(=O)oc2c(C)c(O)c(CN3CCCCC3)cc12 | 93* | -36
COCCN1CCn2c(nc3cc(NC(=O)NC4CCCCC4)ccc32)C1 | 59* | -46
C[C@@H]1CCC[C@]2(O[C@@H](CCO)C[C@@H](O)[C@@H]2O)O1 | -97 | .
COc1ccc(COc2cc(-c3cccc(OC)c3)nc3ccc(NC(=O)C(C)C)cc23)cc1 | -11 | -31
Cc1c(Cl)c(=O)oc2cc(OC(C)C)ccc12 | . | -15
COc1ccccc1C(=O)NNC(=S)NC(=O)c1ccco1 | . | -11
CC(=O)N1C(O)CC(C)N1c1ccccc1 (centres undefined) | . | -26
C=CCNC(=O)c1ccccc1NC(=O)Cc1ccccc1[N+](=O)[O-] | . | -13
Cn1c(-c2cc3ccc(OC(=O)C(C)(C)C)cc3oc2=O)nc2ccccc21 | -41 | -9
O=C(NC(C(=O)O)c1ccccc1)c1ccc(S(=O)(=O)N2CCOCC2)cc1 (centres undefined) | -31 | 50*
COC(=O)c1cc(Cl)c(NC(=O)/C=C/c2ccc(Cl)cc2)cc1OC | -4 | -11
CCCCNc1c(N)n(CCCC)c(=O)[nH]c1=O | . | 31
SMILES | RmlC RmlD mix | YopH inh
CCN(CC)c1ccc(C=Nc2ccccc2)c(O)c1 | 6 | 52*
Cc1cc(=O)oc2cc(OCCCN3C(=O)c4ccccc4C3=O)ccc12 | . | -28
CCOC(=O)c1c(-c2cccs2)csc1NC(=O)CNCCN1CCOCC1 | 2 | 3
Cc1oc2cc(OCC(=O)O)ccc2c(=O)c1Oc1ccccc1 | 6 | -24
Cc1ccc(CNC(=O)c2ccc(OCC3CCCO3)cc2)cc1 (centres undefined) | . | -3
Cc1oc2c(c1C(=O)c1ccccc1)C(=O)C(=O)c1ccccc1-2 | 0 | 89*
Cc1nc(N2CCOCC2)nc(OCCN2CCOCC2)c1[N+](=O)[O-] | . | -15
COc1ccc(NC(=S)Nc2ccc3nsnc3c2)cc1 | . | -22
Cc1ccc(N2C(=O)[C@@H]3[C@H](C2=O)C2c4ccccc4C=CN2[C@@H]3C(=O)c2ccco2)cc1 (some centres undefined) | -15 | 92*
CCOC(=O)c1oc2ccc(Br)cc2c1CSc1nnc(C)s1 | 9 | 88*
Cc1cc(C)nc(SCC(=O)Nc2sc3c(c2C#N)CCC(C)C3)n1 (centres undefined) | -10 | 93*
CC1(c2nnc(-c3ccncc3)o2)CC(c2cccc(Cl)c2)=NO1 (centres undefined) | 0 | .
O=C(COC(=O)c1cc(-c2cccc3ccccc23)nc2ccccc12)NC1CCS(=O)(=O)C1 (centres undefined) | . | -31
Cc1sc2nc(-c3cccnc3)nc(Cl)c2c1-c1ccccc1 | . | -5
CCOC(=O)c1oc2ccccc2c1CSc1nnnn1-c1ccc(OC)cc1 | 5 | 4
COCCCn1c2nc3ccccc3nc2c2c(=O)n(Cc3ccccc3Cl)cnc21 | 75* | .
COc1cc(OC)c2c(O)c3c(c(-c4c5c(c(O)c6c(OC)cc(OC)cc46)CO[C@@H](C)[C@H]5O)c2c1)[C@H](O)[C@H](C)OC3 | 12 | .
Cn1ncc(C#N)c1NC(=O)c1cc(-c2ccccc2Cl)on1 | -12 | -4
c1ccc(-c2cn3c(n2)SCC3)cc1 | 0 | -15
Oc1ccc(C=Nc2ccc3ncccc3c2)c(O)c1 | 12 | 72*
COc1ccc(CCN(Cc2cc3cccc(C)c3[nH]c2=O)C(=O)NC2CCCCC2)cc1OC | 24 | -4
CCOC(=O)CSc1nc2ccccc2n1CC(=O)N(C(C)C)C(C)C | 3 | -19
COCCNC(=O)c1cc(-c2ccccc2)nn1CC1CC(c2cccnc2)=NO1 (centres undefined) | 10 | .
Fc1ccc(Cn2ccc(-c3cnc(-c4ccccc4)s3)n2)cc1 | -9 | -19
CCOc1cc(/C=N\Nc2nc(Nc3ccccc3)nc(N3CCOCC3)n2)ccc1OC(=O)c1ccco1 | . | -7
SMILES | RmlC RmlD mix | YopH inh
O=C(c1cccc(S(=O)(=O)Nc2cccc(C(F)(F)F)c2)c1)N1CCCCC1 | . | -44
O=C(c1cccs1)c1no[n+]([O-])c1C(=O)c1cccs1 | 0 | 87*
CCCCCCNS(=O)(=O)c1ccc(NC(=O)C2CCCO2)cc1 (centres undefined) | . | -16
Cc1ccnc(NS(=O)(=O)c2ccc(NC(=O)c3c(-c4ccccc4Cl)noc3C)cc2)n1 | -19 | -13
CCO[C@@H]1OC(C(N)=O)=C[C@H](c2ccc3c(c2)OCO3)[C@H]1CCCO | -9 | .
COc1ccc(/C=N/NC(=O)c2ccc(N(C)S(=O)(=O)c3ccccc3)cc2)cc1OC | . | -20
COc1ccc(CCNC(=O)C(C)Sc2ccc(C)cc2)cc1OC (centres undefined) | . | -19
CCOC(=O)CC(=O)CSc1nc(-c2cccnc2)cc(C)c1C#N | 2 | -34
COc1ccc(-c2c(C)oc3c(CN4CCN(CCO)CC4)c(O)ccc3c2=O)cc1OC | . | -20
O=S(=O)(c1ccc2ccccc2c1)N1CCC(c2nc(-c3ccncc3)no2)CC1 | 8 | 50*
COC(=O)c1sccc1NC(=S)N1CCN(c2cc(C)ccc2C)CC1 | . | -37
COc1ccc(N2C(=O)[C@@H]3[C@H](C2=O)[C@H]2c4ccccc4C=CN2[C@@H]3C(=O)Nc2ccccc2)cc1 | 44 | 5
O=C(O)c1ccc(/C=N/N2CCN(Cc3ccccc3)CC2)cc1 | . | -35
O=C1C(Nc2ccccc2)=C(N2CCCCC2)C(=O)c2ccccc21 | -6 | 98*
Cc1ccc(CSCCNC(=O)CN2C(=O)c3ccccc3S2(=O)=O)cc1 | 14 | 56*
CCOc1ccc2nc(NC(=O)c3ccc(OCC4CCCO4)cc3)sc2c1 (centres undefined) | . | -41
O=C(NN=C1c2ccccc2-c2ccccc21)c1cccc(Br)c1 | . | -3
COC(C[C@@H](O)CC(=O)COCc1ccccc1)OC | 3 | .
Cc1c2ccccc2nc2c(F)c(N(C)C)c(F)c(F)c12 | . | -6
O=C(O)c1ccc(NC2=C(N3CCOCC3)C(=O)c3ccccc3C2=O)cc1 | . | 76*
CCN(CC)c1ccc(N=Cc2ccc(N(CC)CC)cc2O)cc1 | 5 | -17
